According to the supplement of paper PMC6555819:

The sequences below were run on VDR:RXRa (NR concentration 270 nM, RXRa partner concentration 90 nM) (assay: PBM binding z-score (relative to random genomic background probes); higher = stronger binding; sequences stand for … in GC…GCGATTGACAGCGTAGAATGAAGG).
Procedure: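 Protein-binding microarray (Agilent 4x180K custom design, double-stranded 60-nt probes: 5' GC cap, 34-nt variable region, 24-nt constant primer region; full probe sequence given). Purified or IVT nuclear receptor:RXRα heterodimers (3:1 NR:RXRα, mostly 270:90 nM) or homodimers were incubated for 1 h in PBS with 2% milk and no ligand, then detected with Alexa488 antibodies. Fluorescence from o1-orientation probes (~5 replicates averaged) was converted to z-scores against 500 random hg19 background probes. Variable regions are seed direct-repeat (DR0–DR5) sites, all their single-nucleotide variants and half-site ablations.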

Sequence | PBM binding z-score
GGAACGAGGCCAAAGTTGATAGCATCTGTCGACG | -0.112
ATCTCTAGGTAAAAGTTCAGTGTATCCCGAGGAT | 1.56
CCTACTGGGCCAACAGGTCATTGATATCAACGTT | 1.93
AGTACAGGGTCACTAGGCCAGAGTAGGTACGAAT | 3.83
TCATAGAGGTAAAAGGTGAAAGTCGGTGTGGTAA | 1.48
CCTAGCGGGCCAATCTGGGTCACTCAAGGCTTGA | 0.28
AATACAGGGTCACTACGCCAGAGTAGGTACGAAT | 4.39
CTCGAAAGGTCGTGCTCAGGTTAGTATACCAAAC | 3.79
CCGACTGGGACATAAGGTTACCATAAGCCAGCCC | 0.181
ATATGTAGGTTGTCGGGTCATTCAGTTTGCGCAT | 5
AGAACGAGGGCAATGAGTTGATAACACGGGTGGC | 5.15
CCTAGCAGGCCAGGGTCTCTCAAGCATTTCGCTT | -0.712
CGTCCAAGGCCAAAGGTCAGTGAAGAGATGACGG | 3.16
AGAATGAGGTTACCTAAGATCAGGGAAACGCTTG | 1.47
TTACCAAGGTGAAGGTCGTTGATCCCTCTGTAGA | 1.24
CAAACTAGGTCACGAAAGTTCAAAGTCGAATGAC | 7.01
TCGAGTAGGTTTGTCGGGGCATTCAGCCAACATA | 0.467
CCTACCAGGCCAGGGTCACTCAAGCATTTCGCTT | 2.7
TCTTCTAGGTCAGTTGGTCAGCTAACGAGCTGCC | 1.3
CGAACGAGGGCATTAGTTGATAGCAAATGCCGAT | 0.658

Sequence | PBM binding z-score
CCAGACAGGTGAAAAGGTAACTCAGCCTCGATTA | 0.369
CTCCAAAGGTCGTGCTCAGGTGAGTATACCAAAC | 3.59
GATACTGGGTCAGCTAGAGGCCAGAGTATGGAAA | 0.938
TCGAGTAGGTTAGGGGCATTCAAAATGGCGTCGA | 0.856
TCATATAGGTAAATGCTAGTTGAAAGTCCGATCT | 1.07
CCTAGTTGGTCAGGAGGTCACACATCGGATATGA | 3.76
CCTACTGGGCCATCAGATCATTGATATCAACGTT | -0.181
TGTTGTAGATCAAGCAGGTTAAGAAAGCCTGAGT | 0.0987
GCAGACAGGTAAAACGCAGGTAACTCAGGGTGGC | -0.484
GCATATAGGTAATGCAAGGTGAAAGTCCGATTGT | 0.358
TCATGTAGGTAAAGGTGAAAGTCGAACGATATGA | 1.11
TAGCCTAGGTCATTGGGCCATTATAGTACGCATC | 2.54
TAGCATAGGTCATGGGCCAGTATACCACGCGAAC | 3.33
CGAACGAGGGCATGAGTGGATAGCAAATGCCGAT | 0.295
ACTAGTTGGTCCGCTGAGGTCACACACAATTCGG | 3.75
CAAACTAGGTCAAGATGTCAAAGTCCGCTTCCCG | 2.2
CAAACTAGGTCACCTGAAGGTCAAAGTCCGCATG | 5.59
ATAGAAAGGTCGAGGTGAGTATAGAGAAAGGGAA | 2.79
ATATGTAGGTTAGCCGGGGTCATTCAGACTAGGC | 6.67
CCGACTGGGGCAGAGAGGTTACCATACCATCCGG | 1.73
